Test results published in PubChem BioAssay AID1159580 (chemical genetic matrix, 2015).
Screen size: about 5,500 compounds; about 2,000 (36%) were called active. Another 18% or so got no clear call; they are omitted. No stated cut-off is given here; in the data, active means normalized growth mostly below about 0.91 (no sharp cut-off); inconclusive means no clear call, values can overlap the other calls; inactive means mostly above about 0.92. The list shows a part of the results.

Assay: chemical genetic growth profiling, strain panel (AID 1159580);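 further: tested at 20 µM; growth read once vehicle control cultures reached saturation at 30 °C; 1 = growth at the plate median or of vehicle wells; lower values mean less growth of the strain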
Conditions: S. cerevisiae deletion strains, growth OD

Measured: normalized growth

COC(=O)CCC(C)C1CCC2C3CC[C@@H]4C[C@H](O)CC[C@]4(C)C3C[C@H](O)[C@]12C (some centres undefined)
active: locus YLR027C, strain aat2, hits give low values 0.918 | locus YLR113W, strain HOG1, hits give low values 0.439 | locus YLR262C, strain YPT6 (second series), hits give low values 0.776 | locus YLR320W, strain mms22, hits give low values 0.812 | locus YLR330W, strain CHS5, hits give low values 0.903 | locus YLR342W, strain FKS1, hits give low values 0.699 | locus YLR418C, strain cdc73, hits give low values 0.77 | locus YMR205C, strain PFK2, hits give low values 0.846 | locus YNL071W, strain lat1, hits give low values 0.72 | locus YOR184W, strain ser1, hits give low values 0.853 | locus YOR231W, strain MKK1, hits give low values 0.814 | locus YPL051W, strain arl3, hits give low values 0.913 | locus YPL256C, strain CLN2, hits give low values 0.8
inactive: locus YJR043C, strain POL32, hits give low values 1.02 | locus YJR066W, strain TOR1, hits give low values 0.941 | locus YKL009W, strain mrt4, hits give low values 0.959 | locus YKL068W, hits give low values 0.993 | locus YKL085W, strain MDH1 (second series), hits give low values 0.991 | locus YKL085W, strain MDH1, hits give low values 0.991 | locus YKL160W, strain elf1, hits give low values 0.92 | locus YKL190W, strain CNB1, hits give low values 1.02 | locus YKR001C, strain vps1, hits give low values 0.931 | locus YKR026C, strain gcn3, hits give low values 1 | locus YKR091W, strain srl3, hits give low values 0.993 | locus YLL001W, strain dnm1, hits give low values 0.99 | locus YLL026W, hits give low values 0.986 | locus YLL041C, strain sdh2, hits give low values 1.01 | locus YLR039C, strain RIC1, hits give low values 0.88 | locus YLR058C, strain SHM2, hits give low values 0.972 | locus YLR102C, strain apc9, hits give low values 1.01 | locus YLR221C, strain rsa3, hits give low values 0.932 | locus YLR258W, strain gsy2, hits give low values 0.958 | locus YLR262C, strain YPT6, hits give low values 0.792 | locus YLR268W, strain sec22, hits give low values 1 | locus YLR342W, strain FKS1 (second series), hits give low values 0.933 | locus YLR357W, strain rsc2, hits give low values 0.982 | locus YLR370C, strain arc18, hits give low values 0.998 | locus YLR371W, strain rom2, hits give low values 1.01 | locus YLR384C, strain iki3, hits give low values 0.992 | locus YML016C, strain PPZ1, hits give low values 1.05 | locus YML032C, strain rad52, hits give low values 0.981 | locus YML120C, strain ndi1, hits give low values 0.988 | locus YML124C, strain tub3, hits give low values 1 | locus YMR058W, strain fet3, hits give low values 0.976 | locus YMR078C, strain ctf18, hits give low values 1.01 | locus YMR125W, strain sto1, hits give low values 0.983 | locus YMR129W, hits give low values 1 | locus YMR223W, strain ubp8, hits give low values 0.98 | locus YMR231W, strain pep5, hits give low values 0.977 | locus YMR263W, strain SAP30, hits give low values 0.998 | locus YMR307W, strain GAS1, hits give low values 0.843 | locus YNL067W, strain RPL9B, hits give low values 0.98 | locus YNL153C, strain GIM3, hits give low values 0.982 | locus YNL183C, strain NPR1, hits give low values 0.908 | locus YNL209W, strain ssb2, hits give low values 1 | locus YNL233W, strain BNI4, hits give low values 0.927 | locus YNL248C, strain rpa49, hits give low values 1.04 | locus YNL250W, strain rad50, hits give low values 1.04 | locus YNL271C, strain bni1, hits give low values 1.01 | locus YNL298W, strain CLA4, hits give low values 1.05 | locus YNL307C, strain MCK1, hits give low values 0.917 | locus YNL322C, strain KRE1 (second series), hits give low values 0.999 | locus YNL322C, strain KRE1, hits give low values 1.01 | locus YNR049C, strain mso1, hits give low values 0.99 | locus YNR052C, strain pop2, hits give low values 0.971 | locus YOL006C, strain TOP1, hits give low values 0.909 | locus YOL012C, strain htz1 0.571 | locus YOL147C, strain pex11, hits give low values 1.02 | locus YOR001W, strain rrp6, hits give low values 0.995 | locus YOR061W, strain CKA2, hits give low values 0.999 | locus YOR069W, strain VPS5, hits give low values 1.02 | locus YOR070C, strain gyp1, hits give low values 0.971 | locus YOR080W, strain dia2, hits give low values 1.01 | locus YOR083W, strain WHI5, hits give low values 0.984 | locus YOR106W, strain vam3, hits give low values 0.933 | locus YOR136W, strain idh2, hits give low values 1.01 | locus YOR144C, strain elg1, hits give low values 1.01 | locus YOR265W, strain rbl2, hits give low values 0.98 | locus YOR270C, strain vph1, hits give low values 0.99 | locus YOR290C, strain snf2, hits give low values 1.01 | locus YOR316C, strain cot1, hits give low values 1.01 | locus YPL078C, strain atp4, hits give low values 0.943 | locus YPL106C, strain sse1, hits give low values 0.989 | locus YPL240C, strain hsp82, hits give low values 0.992 | locus YPR119W, strain clb2, hits give low values 0.994 | locus YPR141C, strain kar3, hits give low values 1.01 | locus YPR163C, strain tif3, hits give low values 1.02 | locus YPR167C, strain met16, hits give low values 1.02 | strain wtn01, hits give low values 1.03
